ALR H2O2 inh – inhibitors of human ALR sulfhydryl oxidase, primary screen, biochemical, H2O2 detection, HRP-luminol luminescence, single point; purified ALR, DTT oxidation; inhibition, % (test concentration not listed); FAD-linked sulfhydryl oxidase ALR (Homo sapiens), P55789; 290,000 tested, 3.8% active;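 active = mean replicate inhibition above about 79%, with every replicate also reaching it, limit read from the data; inconclusive = only one of the two criteria met; inactive = mean below limit and not every replicate reaching it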
Target sequence (P55789 whole entry, looked up): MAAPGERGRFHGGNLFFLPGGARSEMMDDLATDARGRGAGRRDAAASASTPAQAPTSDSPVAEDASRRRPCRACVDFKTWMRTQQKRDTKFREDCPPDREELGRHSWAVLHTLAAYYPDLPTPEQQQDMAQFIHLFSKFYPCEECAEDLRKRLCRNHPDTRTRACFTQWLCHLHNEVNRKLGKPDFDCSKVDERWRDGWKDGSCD
NTR1 agonist – agonists of human NTR1, primary screen, imaging, U2OS cells, beta-arrestin-GFP, high content. AID 493036, 2011. 330,000 tested, 0.17% active. activation, % at 20 µM. Neurotensin receptor type 1 (Homo sapiens), P30989. NTR1-U2OS beta-arrestin-GFP spot imaging, agonist mode;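 active = activation at or above 40% of the spot to cytoplasm intensity ratio, with at least 20 cells analyzed; inconclusive = wells under 20 cells, flagged as cytotoxic or low count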;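 note: 0% = DMSO without peptide and 100% = 100 nM NTR1 peptide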
Cardio protect – cardioprotection against H2O2-induced cell death, primary screen, uHTS, H9c2 cells, ATPLite luminescence; H9c2 cardiomyocytes, H2O2 injury protection, 2 h; 360,000 tested, 0.63% active; protection from H2O2 cell death, % at 20 µM; AID 588492, 2011;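 active = compounds giving at least 50% protection of heart cells from peroxide-induced death in the single-dose screen, raw or plate-pattern-corrected value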;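 note: 0% = DMSO wells with peroxide and 100% = DMSO wells without peroxide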
UBC9 SUMO inh – inhibitors of in vitro SUMOylation cascade, primary screen, biochemical, HTRF, uHTS; HTRF SUMOylation assay, SAE1/SAE2 + UBC9; inhibition, % at 35 µM; 290,000 tested, 0.36% active; AID 2006, 2009; in the data active = inhibition above about 50%, passing the limit was not always enough; inconclusive = no clear call, values can overlap the other calls
Target sequence (P63279 whole entry, looked up): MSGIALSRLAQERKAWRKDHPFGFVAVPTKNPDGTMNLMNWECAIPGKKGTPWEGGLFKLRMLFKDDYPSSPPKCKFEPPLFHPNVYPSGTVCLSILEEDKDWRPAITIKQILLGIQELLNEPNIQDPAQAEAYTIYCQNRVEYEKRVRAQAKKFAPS
* hit, by the source's call; u = inconclusive; x = not tested or not shown. An excerpt weighted towards active compounds, which were near 3.9% of everything screened.

SMILES	ALR H2O2 inh	NTR1 agonist	Cardio protect	UBC9 SUMO inh
CC(C)(Cc1nc2ccccc2[nH]1)c1nc2ccccc2[nH]1	x	x	5	x
COc1ccc2c(C)cc(SCC(=O)c3ccc4c(c3)OCO4)nc2c1	99*	8	-3	-35
COc1cc(/C=N/NC(=O)CNC(=O)c2ccc3c(c2)OCCO3)ccc1O	98*	0	0	-6
CCc1ccc(-c2nc(CS(=O)CC(=O)NCCN3CCCCCC3)c(C)o2)cc1 (configuration not stated)	100*	0	1	2
CC(C)CCN(C)c1ccc(/C=N/n2cnnc2)cc1	70	5	-8	5
O=C(Nc1ccc(F)c(Cl)c1)c1ccc2c(c1)OCO2	-6	1	-7	8
O=C(Cc1ccc(N2CCNC2=O)cc1)N1CCCC(Nc2cccc(F)c2)C1 (configuration not stated)	99*	1	0	-2
C[C@H](CO)NC(=O)c1[nH]cnc1C(=O)Nc1cccc(Cl)c1	x	x	14	x
Cc1cccc(Nc2c(F)c(F)c(F)c(F)c2C(=O)O)c1	14	0	0	23
CCOC(=O)C1=C(C)NC2=C(C(=O)CC(C)(C)C2)C1c1ccc(O)c(OCC)c1 (configuration not stated)	0	1	-6	5
COc1ccc(C2CC(c3ccccc3)=NN2C(=O)c2cccs2)cc1 (configuration not stated)	-8	6	-7	14
COC(=O)c1c(C)c[nH]c1C	-19	-3	2	-8
CC(C)C(O)(C#CCN1CCCCCC1)c1ccccc1 (configuration not stated)	-8	2	-10	10
O=C(CN1C(=O)C2CC=CCC2C1=O)Nc1nc2ccc(F)cc2s1 (configuration not stated)	98*	-1	-1	17
N#Cc1c(N)sc(=S)c2c1CCCCC2	-27	1	10	26
COc1ccc(C2/C=C\CN(C(=O)C3CC3)[C@H](Cc3ccccc3)C(=O)N2Cc2ccc(F)cc2)cc1 (some centres not stated)	-6	4	9	-15
Cc1nc2ccc([N+](=O)[O-])cc2c(=O)n1Cc1ccc([N+](=O)[O-])cc1	-19	2	-7	-8
C/C(=N/Nc1ncc(Br)cn1)c1ccc(Br)cc1	1	0	3	-8
O=C(c1ccccc1)c1ccc2cc(O)ccc2c1	99*	5	-20	9
O=C(N/N=C/c1ccccn1)c1ccc(NC(=O)c2cccc([N+](=O)[O-])c2)cc1	x	1	69*	-7
CCn1c(C)nc2cc(C(=O)NNC(=S)Nc3ccc(C)cc3)ccc21	86*	2	-7	23
Nn1c(Cc2ccccc2)n[nH]c1=S	95*	0	-3	19
Nc1cccc2cnccc12	45	0	-3	88
COC(=O)c1ccc(C(=O)OC)c(NC(=O)COC(=O)C23CC4CC(CC(O)(C4)C2)C3)c1	11	3	88*	13
COC(=O)c1ccc(OCC(=O)Nc2ccccc2C(=O)NC2CC2)cc1	2	5	57*	x
SMILES	ALR H2O2 inh	NTR1 agonist	Cardio protect	UBC9 SUMO inh
Cn1c(=O)n(C)c2cc(/C=N/NC(=S)NCc3ccccc3)ccc21	7	-2	12	-5
COc1ccccc1CN(C)C(=O)C1COc2ccccc2O1 (configuration not stated)	100*	4	-4	16
O=C(O)c1ccccc1NC1CCCCC1NS(=O)(=O)c1ccccc1 (configuration not stated)	x	-1	-1	-16
S=C(NCC1CCCO1)Nc1cccc(Cl)c1 (configuration not stated)	-6	0	-4	-2
CC(C)(C)c1nn(-c2ccccc2)c2[nH]c(=O)c(CNCc3ccco3)cc12	-1	1	79*	12
O=C(c1ccc(NS(=O)(=O)c2ccc3[nH]c(=O)[nH]c3c2)cc1)N1CCN(c2ccccc2O)CC1	98*	0	1	x
Cc1ccc(S(=O)(=O)N2CCCCCC2)cc1[N+](=O)[O-]	10	0	-4	-2
Cc1ccc(/C=N/NC(=O)c2c(-c3ccccc3)noc2C)c(O)c1	20	1	54*	20
Oc1ccc(/C=N/Nc2ncc(Br)cn2)c(O)c1	26	0	38	-12
COc1cccc(N2CCN(CC(=O)NCc3ccccc3)CC2)c1	98*	2	1	5
CCN(CC)C(=O)[C@H]1CC(CC(=O)NCCN2CCOCC2)C(=O)N2CCc3c([nH]c4ccc(OC)cc34)[C@]12C (some centres not stated)	x	2	10	x
CC(C)c1ccc(NC2CCCN(C(=O)c3cnsn3)C2)cc1 (configuration not stated)	96*	0	-5	5
CCSC1=N/C(=C\c2ccc(C(=O)O)cc2)C(=O)S1	71	0	7	22
COC(=O)C=C1CCC2C3CCC4=CC(=O)C(Br)CC4(C)C3C(=O)CC12C (configuration not stated)	x	x	1	x
CN(C)S(=O)(=O)c1ccc(C(=O)N2CCN=C2SCc2ccccc2)cc1	-12	1	2	-2
O=C(NC1CCCCC1)N1CCN(c2ccccc2)CC1	x	-1	-3	-25
Cc1ccc(-c2nnn(CC(=O)N(CC3CCCO3)C(C(=O)NCC3CCCO3)c3ccc(F)cc3)n2)o1 (configuration not stated)	-4	-2	-3	1
Cn1c(SCC(=O)Nc2ccc(F)cc2)nc2c(c1=O)SCC2	40	1	-7	14
CCN(CC)c1ccc(Nc2nc(Cl)ncc2Br)cc1	99*	3	0	-13
CC1(c2cnc(Nc3ccccc3)s2)CCC(=O)O1 (configuration not stated)	97*	-3	9	14
Cc1cccc(-n2c(C)n[nH]c2=S)c1C	77*	-2	5	-13
c1ccc2c3c([nH]c2c1)C(C1CCCCC1)N(Cc1ncc[nH]1)CC3 (configuration not stated)	98*	2	-1	-7
CN(C)CCCn1c2c(c(SCC(=O)Nc3ccc4c(c3)OCCO4)nc1=O)CCC2	99*	-1	-5	x
COc1ccc(C(=O)CSc2nc(-c3ccccn3)nc(C)c2Cl)cc1	-7	4	5	16
Cc1ccc(-c2nc(CSCC(=O)NCc3cccnc3)c(C)o2)cc1	99*	-1	-3	0
SMILES	ALR H2O2 inh	NTR1 agonist	Cardio protect	UBC9 SUMO inh
COCCn1c(SCC(=O)Nc2ccc(F)cc2)nc2c([nH]c3ccccc32)c1=O	58	1	2	20
COCCn1c(SC(C(=O)Nc2cc(C)ccc2OC)c2ccccc2)nnc1-c1ccc(Cl)cc1 (configuration not stated)	99*	1	4	-22
O=C(/C=C/c1ccco1)Nc1nc(-c2ccccc2)cs1	0	14	2	18
COc1ccccc1NC(=O)Nc1nnc(C(C)C)s1	-17	1	13	6
COc1cc(/C=C2\CC/C(=C\c3ccc(OCCO)c(OC)c3)C2=O)ccc1OCCO	-56	4	81*	8
Cc1ccccc1NC(=O)/C(=C/c1ccco1)c1ccccc1	83*	-1	2	4
Cc1cc(C(=O)Nc2ccncc2)ccc1[N+](=O)[O-]	-15	0	-5	10

From PubChem BioAssay
